Screening results as filed in PubChem BioAssay.
Pin1 inh: blocks the human prolyl isomerase Pin1; 0.009% of 390,000 active; Pin1 FP peptide displacement, HiFluor488, 10 min; Potency, µM (titrated, usually from 115 µM), hits mostly inhibitors; active = well fitted inhibition curve with a large enough effect in the polarisation, with a control signal flat, not every such curve was filed as active; inconclusive = small, poorly fitted or top-dose-only effect, or effect the other way, or a change in a side signal; inactive = no such curve, though single readings can be large or run the other way; the % refers to the polarisation
Target sequence (Q13526 whole entry, looked up): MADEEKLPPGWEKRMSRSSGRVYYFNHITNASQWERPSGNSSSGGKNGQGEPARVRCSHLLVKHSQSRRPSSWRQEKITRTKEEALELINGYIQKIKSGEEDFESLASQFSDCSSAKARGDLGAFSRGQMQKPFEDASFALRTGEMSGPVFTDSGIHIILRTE
A549 tox: kills or reduces viability of A549 cells in Nrf2 counter-screen; Potency, µM (doses to about 46 µM), usual class: inhibitors; AID 504648; 0.16% of 390,000 active; A549 ARE-Fluc cells, CellTiter-Fluor viability, 18-24 h
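A549 ARE-Fluc cells in 5% FBS OPTI-MEM, 5000 cells/well, rested 2 h then exposed to compounds in concentration-response for 18-24 h at 37 °C. Viability by CellTiter-Fluor fluorescence (Ex 405/Em 525) after 30 min; luciferase luminescence (BugLite, 15 min, RT) read afterwards.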
Nrf2 inh: inhibitors of Nrf2 signaling; A549 ARE-Fluc reporter, luciferase luminescence, 18-24 h; Potency, µM (series often up to 46 µM), actives largely listed as inhibitors; 2.1% of 360,000 active; note: nearly all actives have a fitted effect of over 60% in size
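A549 ARE_Fluc cells (5000/well, 5% FBS OPTI-MEM) pre-incubated 2 h, then treated with compounds 18-24 h at 37C/5% CO2 in concentration-response. CellTiter-Fluor viability read first; BugLite luciferase luminescence after 15 min at room temperature gives Nrf2 activity.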
Nrf2 activator: activators of Nrf2 (ARE) signaling | AREc32 ARE-luciferase reporter (MCF7-derived line), luminescence, 24 h | Potency, µM (titrated, usually from 46.1 µM), usual class: activators | 0.31% of 410,000 active | AID 624171; note: nearly all actives have a fitted effect of over 65% in size
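AREc32 cells carrying an ARE-driven firefly luciferase, 1000 cells/well in OPTI-MEM with 5% FBS, dosed after overnight attachment and incubated 24 hr at 37 deg C. Steady-Glo luminescence read after 30 min at RT.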
Numbers stand for hits; – = inactive; ? = inconclusive; · = no result shown; ! = a repeat was not active; [ ] = dose if it differs, or a comment. Most compounds without a hit are left out; they make up all but 2.2% or so of the library. Unless noted, calls come from the whole dose curve; as a rule, active = well fitted curve in the direction sought with a large enough effect; inconclusive = small, poorly fitted or top-dose-only effect, or another doubt; inactive = no such curve, though single readings can be large; an effect the other way counts as inactive or inconclusive.

SMILES	Pin1 inh	A549 tox	Nrf2 inh	Nrf2 activator
O=C(/C=C/c1ccccc1Cl)c1ccccc(=O)c1O	–	?	?	?
CN1CCN(C(=O)CCN2C(=O)/C(=C/c3ccccc3Cl)SC2=S)CC1	–	21µM	?	?
COc1ccccc1-c1c(C)nn2c(N3CCOCC3)cc(C)nc12	–	–	?	–
CCOc1ccc(C(=O)N2CCC(c3nc(-c4ccc(S(=O)(=O)N5CCCC5)cc4)no3)CC2)cc1	–	–	13µM	–
CCOc1ccccc1CNC(=O)c1nc(-c2ccc(Cl)cc2)n2c1CCCCC2	–	–	23µM	–
Cc1ccccc1N=C(NOCc1ccc(Cl)cc1Cl)c1nonc1N	–	–	?	–
Cc1c(N=Nc2c(-c3ccc([N+](=O)[O-])cc3)[nH]n(C(N)=S)c2=O)cccc1[N+](=O)[O-]	·	?	18µM	–
COC(=O)c1sc2cccc(F)c2c1S(=O)(=O)NCc1ccc(Cl)cc1	–	–	–	11µM
COc1ccc(/C=C2/CSC/C(=C/c3ccc(OC)c(OC)c3)C2=O)cc1OC	–	?	5.2µM	–
O=C(c1ccco1)N1CCN(/C=C2\Nc3ccccc3C(=O)N2c2ccc(F)cc2)CC1	–	–	–	·
COc1ccc(-c2noc(C3CCCN(C(=O)c4ccccc4)C3)n2)cc1 (stereo not given)	–	–	?	–
CCC(C(=O)NCc1cccc(C)c1)n1nc(C)c2c(C)n(-c3ccccc3)nc2c1=O (stereo not given)	–	–	21µM	–
Cc1ccc2onc(CC(=O)N3CCN(c4ccc(F)cc4)CC3)c2c1	–	?	16.4µM	–
Cc1ccc(-n2nc3c(=O)n(C(C)C(=O)NCCCc4ccccc4)nc(C)c3c2C)cc1 (stereo not given)	–	21µM	10µM	–
CCOc1ccc(C(=O)n2cnnc2N)cc1	–	–	13µM	–
COC(=O)C1=C(C(=O)OC)[C@@H]2N(C)c3ccccc3[C@@]23C[C@@H](C(=O)OC)N(C(=O)c2cccs2)C3=N1	–	–	–	–
O=C(COc1cccnc1[N+](=O)[O-])Nc1cccc2ccccc12	–	–	–	5.62µM
O=S(=O)(N1CCN(c2nc(-c3cccs3)nc3ccccc23)CC1)C(F)(F)F	–	–	–	·
CN(C(=O)COC(=O)c1ccc(C(C)(C)C)cc1)C1CCS(=O)(=O)C1 (stereo not given)	–	–	–	–
CC(C)c1ccc(NC(=O)C2(C)Cc3ccccc3C(=O)O2)cc1 (stereo not given)	–	–	?	–
CCCCCCN1CC(O)=C(c2ccccc2)C1=N	–	–	·	–
O=C(NCCN1CCOCC1)C1(C(F)(F)F)C/C(=C/CCO)CCCO1 (stereo not given)	–	–	–	·
CCOc1ccc(Nc2nc(-c3cccc(Cl)c3)c3c(n2)-c2ccccc2OC3)cc1	–	–	?	–
Cn1c(=O)n(C)c2cc([N+](=O)[O-])c(N3CCN(S(=O)(=O)c4ccc5ccccc5c4)CC3)cc21	–	–	5.8µM	–
COc1ccc(Cn2nnnc2C(C(C)C)N2CCc3ccccc32)cc1 (stereo not given)	–	–	16µM	–
SMILES	Pin1 inh	A549 tox	Nrf2 inh	Nrf2 activator
CCN1C(=O)[C@H]2[C@@H](c3ccc(SC4CCCCC4)cc3)N[C@@](CC(C)C)(C(=O)OC)[C@H]2C1=O	–	–	20.6µM	–
COc1ccccc1N(CC(=O)NCCSCc1ccccc1)S(=O)(=O)c1ccc(C)cc1	–	–	14.6µM!	–
O=C1CCc2cc(S(=O)(=O)Nc3ccc(Cl)c(Cl)c3)ccc2N1	–	?	–	·
COc1ccc(NC(=O)CSc2nc(=O)n(CCN3CCOCC3)c3c2CCC3)cc1	–	–	–	–
COc1ccc(C2C3C=CCCC3(C)C(=O)N2Cc2ccccc2)cc1Cl (stereo not given)	–	–	?	·
O=C(CSc1n[nH]c(-c2ccc(S(=O)(=O)NC3CCCCC3)cc2)n1)N1CCCC1	–	–	16µM	–
COc1ccc(S(=O)(=O)N2CCCC2)cc1OC	–	–	–	–
Cn1c(=O)c2cc(S(=O)(=O)NCCC(=O)N3CC=C(c4ccccc4)CC3)ccc2n(C)c1=O	–	–	14.6µM	–
C/C(=N\NC(=O)CSCc1ccc([N+](=O)[O-])cc1)c1cccc(Br)c1	–	–	23.1µM	–
COc1cccc(-c2csc(N3CCN(C(=S)Nc4ccccc4)CC3)n2)c1	–	–	–	–
COc1cc(CNc2ccc(CNc3ncn[nH]3)cc2)ccc1OCC(=O)NC(C)(C)C	?	–	16µM	–
CC1(C2CC2)NC(=O)N(CC(=O)N2CCN(c3cccc(C(F)(F)F)c3)CC2)C1=O (stereo not given)	–	–	12µM	–
S=C(NCCCc1cnc[nH]1)NCCCN(Cc1ccc(Cl)cc1)c1ncc(Br)cn1	–	?	?	·
COc1ncccc1-c1cc2nc(NCCNC(C)=O)n(C)c(=O)c2s1	·	·	·	3.5µM
CC1CN(C(=O)c2ccc(S(=O)(=O)Nc3cccc(C(F)(F)F)c3)cc2)CC(C)O1 (stereo not given)	–	–	13µM	–
CC(=O)c1ccc(N2CCN(c3ccc(C(N)=O)cc3[N+](=O)[O-])CC2)cc1	–	–	–	–
CC(C)c1csc(CN2CCCC(CCC(=O)NCc3ccccc3F)C2)n1 (stereo not given)	–	–	–	–
Cc1ccc(CNS(=O)(=O)c2ccc3c(c2)n(C)c(=O)n3C)cc1	–	–	20.6µM	–
Cc1ccc(C)c(/C=C/C(=O)c2ccccc(=O)c2O)c1	–	?	23.1µM	?
Clc1ccccc1NN=Cc1ccccn1	·	·	·	7.1µM
CCc1cc[n+](C2=C([O-])c3ccccc3C(=O)/C2=N\S(=O)(=O)c2cccs2)cc1	?	?	18.4µM	–
Cc1ccccc1-c1nc(C(=O)NCC2CCCO2)cc2c1[nH]c1ccccc12 (stereo not given)	–	–	23.1µM	–
Cc1c(C(=O)OCc2nc3scc(-c4ccccc4)c3c(=O)[nH]2)cccc1[N+](=O)[O-]	–	–	20.6µM	–
Cc1sc(NC(=O)CSc2nc(N)cc(N)n2)c(C#N)c1C	–	–	20.6µM	–
CCOC(=O)c1ccc(NS(=O)(=O)c2cc(-c3onc(C)c3C)ccc2C)cc1	–	–	21µM	–
SMILES	Pin1 inh	A549 tox	Nrf2 inh	Nrf2 activator
Cc1nn(C)cc1C(C)NC(=O)c1cc(COc2c(F)cccc2F)on1 (stereo not given)	–	–	–	–
Oc1cccc(C(Nc2nccs2)c2ccc3cccnc3c2O)c1 (stereo not given)	–	–	16µM	–
CN(C)CCCN(C(=O)/C=C/c1cccs1)c1nc2c(F)cccc2s1	–	–	–	?
O=C(Nc1cccc(C(F)(F)F)c1)c1cc(-c2ccc(Cl)cc2)on1	–	–	–	–
O=C(NCC(c1cccs1)N1CCOCC1)c1ccccc1NS(=O)(=O)c1ccc(Cl)c([N+](=O)[O-])c1 (stereo not given)	–	–	?	–
N#Cc1ccccc1NC(=S)NC(=O)c1cccs1	–	–	–	16µM
